Laboratory results: PubChem BioAssay

Target: NADPH oxidase 4 (Homo sapiens) (UniProt Q9NPH5)
Assay: NOX4-dependent H2O2 signal modulators, primary screen, NOX inhibitor project, cell-based, HEK293-NOX4, tetracycline-induced, Amplex Red fluorescence (AID 1160)
Conditions: 45 min, higher = more signal, called active from +8 up or from −8 down

NADPH oxidase 4 (Homo sapiens), sequence (Q9NPH5 whole entry, looked up): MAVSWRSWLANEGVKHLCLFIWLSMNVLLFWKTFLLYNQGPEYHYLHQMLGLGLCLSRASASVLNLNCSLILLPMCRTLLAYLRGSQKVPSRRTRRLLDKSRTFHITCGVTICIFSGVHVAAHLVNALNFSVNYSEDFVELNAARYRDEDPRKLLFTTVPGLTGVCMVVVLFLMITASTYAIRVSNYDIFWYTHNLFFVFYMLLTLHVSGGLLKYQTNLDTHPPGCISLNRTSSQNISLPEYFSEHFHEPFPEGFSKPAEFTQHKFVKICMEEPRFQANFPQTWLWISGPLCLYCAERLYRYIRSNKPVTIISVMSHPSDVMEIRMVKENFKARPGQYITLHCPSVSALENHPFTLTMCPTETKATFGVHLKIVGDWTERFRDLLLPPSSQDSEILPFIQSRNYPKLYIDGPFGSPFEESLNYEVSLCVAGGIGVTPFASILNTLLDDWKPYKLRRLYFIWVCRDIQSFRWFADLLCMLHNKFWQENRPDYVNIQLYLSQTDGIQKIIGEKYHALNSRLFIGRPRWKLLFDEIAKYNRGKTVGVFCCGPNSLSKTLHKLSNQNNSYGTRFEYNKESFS

z-score, inactive:
CCOC(=O)[C@H](Cc1ccccc1)NC(=O)CCC1CC(OC(=O)NCc2cccc3ccccc23)CC2(CCCC(COC(=O)NCc3cccc(C(F)(F)F)c3)O2)O1 (stereo partly specified) 0.0385
COC(=O)CC=C[C@@H](C)[C@@H](C=NOC(C)CN1CCCc2nc(C)c(C)cc21)OC (stereo partly specified) -0.14
COC(=O)[C@@H]1CC[C@H](C)[C@@H](c2ccc(C)cc2)N1C(=O)c1ccc(C=NO[C@H](C)c2cn([C@H](CO)Cc3ccccc3)nn2)cc1 -0.591
CO[C@@H]1C=CCC(=O)N[C@@H](C)C(=O)OC[C@@H](OC)[C@H](C)CCCC(=O)OC[C@H]1C 0.957
COc1ccc(O[C@H]2C=C[C@@H](c3ccccc3)O[C@@H]2CON=C(C)C)cc1 -0.311
CCOC(=O)[C@H](CC(C)C)NC(=O)CCC1CC(OC(=O)NCc2cccc3ccccc23)CC2(CCCC(COC(=O)NCCOC)O2)O1 (stereo partly specified) 0.96
CCCCC#C[C@@H]1C=C[C@H](Oc2ccc(C(=O)OC)cc2)[C@@H](COC(=O)OCC)O1 0.725
Cc1ccc(S(=O)(=O)n2c3ccccc3c3nnc(C(=O)c4ccccc4)nc32)cc1 0.179
COc1ccc(O[C@H]2C=C[C@@H](c3ccccc3)O[C@@H]2CON=CC[C@@H]2C=C[C@H](OC(C)=O)[C@@H](COC(C)=O)O2)cc1 -2.22
O=C(NN=C1C[C@@H](O)[C@@H](O)[C@@H]2[C@@H]3C(=O)N(Cc4ccccc4)C(=O)[C@@H]3CC[C@@H]12)OCc1ccccc1 0.0701
COc1ccc(O[C@H]2C=C[C@@H](c3ccccc3)O[C@@H]2COC(=O)CCC(C)=NO[C@@H]2O[C@H](COC(C)=O)[C@@H](OC(C)=O)[C@H](OC(C)=O)[C@H]2OC(C)=O)cc1 1.75
CO[C@H]1COC(=O)CC=C[C@H](C)[C@@H](OC)COC(=O)[C@@H](C)NC(=O)CC=C[C@@H]1C 0.403
CC(C)[C@@H](OCc1ccccc1)[C@H](C)C=NOC[C@@H](O)COCc1ccco1 0.402
CCCCC#C[C@@H]1C=C[C@H](OC(C)=O)[C@@H](COC(C)=O)O1 1.05
CO[C@@H]1COC(=O)[C@@H](C)COC(=O)[C@@H](C)NC(=O)CC=C[C@@H]1C -2.43
C[C@H]1Cc2c(COc3ccccc3)nc3c(c2CO1)CN(CCOc1ccccc1)CC3 0.191
CCCNC(=O)OC[C@H]1O[C@H](CCON=C(C)CCC(=O)OC[C@H]2O[C@H](c3ccccc3)C=C[C@@H]2Oc2ccc(OC)cc2)C=C[C@@H]1Oc1ccc(OC)cc1 0.337
CCOC(=O)NN=C1C[C@@H](O)[C@@H](O)[C@@H]2[C@@H]3C(=O)N(C(C)(C)C)C(=O)[C@@H]3CC[C@H]12 0.644
C[C@@H](ON=C1[C@H]2CCn3c(=O)n(-c4ccccc4)c(=O)n3[C@H]2[C@H](O)[C@@H]2O[C@H]12)c1cn([C@@H]2COC[C@H]2O)nn1 -0.242
COc1ccc(COC(=O)NN=C2C[C@@H](O)[C@@H](O)[C@@H]3[C@@H]4C(=O)N(C5CCCCC5)C(=O)[C@@H]4CC[C@H]23)cc1 0.507
CC(=O)OC[C@H]1O[C@H](C#Cc2ccccc2)C=C[C@@H]1OC(C)=O 0.415
O=C1CCCC=C1C(CCc1ccccc1)OC(=O)c1ccc(Br)cc1 (stereo unspecified) 0.397
CCN1C(=O)[C@@H]2[C@H]3C(=CC[C@@H]2C1=O)C1(OCCCO1)[C@H]1O[C@H]1[C@H]3O -5.5
O=C1[C@H]2[C@H]3[C@H](O)[C@H](O)CC(=NOCc4ccccc4)[C@@H]3CC[C@H]2C(=O)N1C[C@@H]1CCCO1 0.531
COC(=O)[C@H]1O[C@@H](c2c(OC)c(OC)c(C)c(OC)c2OC)[C@H](C)[C@@H](O)[C@H]1C 0.792
C#CCCCON=C1C[C@@H](O)[C@@H](O)[C@@H]2[C@@H]3C(=O)N(C(C)(C)C)C(=O)[C@@H]3CC[C@H]12 0.132
C=CC[C@@H]1C=C[C@H](ON=C(C)CCN2CCc3nc(-c4ccccc4)c(-c4ccccc4)cc3C2)[C@@H](CO)O1 -0.835
CC(C)=CCCC(C)=CCON=C1C[C@@H](O)[C@@H](O)[C@@H]2[C@@H]3C(=O)N(Cc4ccccc4)C(=O)[C@@H]3CC[C@H]12 0.913
C[n+]1ccc(-c2ccc(CO)cc2)cc1 -0.0911
CC(C)=CCCC(C)=CCON=C1C[C@@H](O)[C@@H](O)[C@@H]2[C@@H]3C(=O)N(c4cccc(Oc5ccccc5)c4)C(=O)[C@@H]3CC[C@@H]12 -0.237
CO[C@@H]1COC(=O)[C@H](CCSC)NC(=O)CC=C[C@@H](C)COC(=O)[C@H](C)NC(=O)CC=C[C@H]1C -0.0183
CON=CC[C@@H]1C=C[C@H](OC(C)=O)[C@@H](COC(C)=O)O1 -0.0561
CC(C)CON=C1C[C@@H](O)[C@@H](O)[C@@H]2[C@@H]3C(=O)N(c4ccc(F)cc4F)C(=O)[C@@H]3CC[C@H]12 0.632
CC(C)(C)N1C(=O)[C@H]2[C@H]3[C@H](O)[C@H](O)CC(=NOCc4ccccc4)[C@H]3CC[C@H]2C1=O 0.991
C[C@@H](c1ccccc1)N1C(=O)[C@H]2[C@H]3[C@H](O)[C@H](O)CC(=NOCc4ccccc4)[C@H]3CC[C@H]2C1=O 0.0357
CCOC(=O)[C@H](Cc1ccccc1)NC(=O)CCC1CC(OC(=O)NCc2cccc3ccccc23)CC2(CCCC(COC(=O)NCC(c3ccccc3)c3ccccc3)O2)O1 (stereo partly specified) 0.674
